RXFP1 antagonist: antagonists of human relaxin receptor RXFP1; Q9HBX9; 0.59% of 350,000 active; HEK293-RXFP1, relaxin-stimulated cAMP HTRF, 30 min; hits give low values; activity change, negative = inhibition, % at 57.5 µM;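 active means activity change of -60% or lower, but not beyond a set lower limit; inconclusive means change between -60% and -40%, or beyond the set limit; inactive means change above -40%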
Target sequence (Q9HBX9 whole entry, looked up): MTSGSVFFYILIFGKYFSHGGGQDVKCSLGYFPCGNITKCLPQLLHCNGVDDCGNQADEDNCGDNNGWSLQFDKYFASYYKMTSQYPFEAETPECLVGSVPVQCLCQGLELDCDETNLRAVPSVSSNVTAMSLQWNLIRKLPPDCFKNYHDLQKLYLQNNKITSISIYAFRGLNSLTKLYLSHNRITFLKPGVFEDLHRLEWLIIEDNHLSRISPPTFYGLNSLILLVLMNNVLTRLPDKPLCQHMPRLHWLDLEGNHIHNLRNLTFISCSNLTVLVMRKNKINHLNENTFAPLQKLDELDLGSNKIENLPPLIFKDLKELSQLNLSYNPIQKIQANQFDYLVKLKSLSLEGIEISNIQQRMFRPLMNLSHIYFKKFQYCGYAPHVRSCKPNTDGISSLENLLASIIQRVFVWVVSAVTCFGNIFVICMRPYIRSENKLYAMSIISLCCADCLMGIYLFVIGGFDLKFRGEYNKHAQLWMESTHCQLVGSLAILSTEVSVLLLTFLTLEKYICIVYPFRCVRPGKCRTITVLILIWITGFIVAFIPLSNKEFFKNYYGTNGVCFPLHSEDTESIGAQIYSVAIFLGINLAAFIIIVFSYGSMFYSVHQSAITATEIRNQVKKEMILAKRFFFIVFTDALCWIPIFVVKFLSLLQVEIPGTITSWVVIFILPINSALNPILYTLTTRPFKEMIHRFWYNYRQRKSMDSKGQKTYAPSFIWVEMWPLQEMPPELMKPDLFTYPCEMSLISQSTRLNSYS
RXFP1 agonist: agonists of human relaxin receptor RXFP1; HEK293T-RXFP1 cAMP TR-FRET, 30 min; response scale: percent of porcine relaxin response, buffer zero; Potency, µM (series often up to 57.5 µM), actives largely listed as activators; 0.3% of 370,000 active; AID 2676; further: nearly all actives have a fitted effect of over 60% in size
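Agonist response is measured as cAMP accumulation in an RXFP1-transfected HEK293T line under PDE4 inhibition. Values are scaled between buffer-only and 29 nM porcine relaxin, and EC50s come from standard Hill equation fits.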
gsp antag: gsp mutant antagonism | gsp-mutant cells, cAMP HTRF, 30 min | Potency, µM (highest dose often 76.9 µM), actives largely listed as inhibitors | 0.4% of 340,000 active | AID 624288; calls by dose curve; cell line not stated here;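 further: intracellular cAMP measured with PDE inhibitor Ro 20-1724 present during compound exposure; nearly all actives have a fitted effect of over 65% in size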
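Measurement of cellular cAMP by homogeneous time-resolved fluorescence following a 30 min compound exposure at 37C. The PDE inhibitor […] was present throughout; the assay buffer was DPBS with 0.05% BSA and 0.005% Tween 20.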
CCT chaperon mod: changes cytosolic chaperonin activity | purified chaperonin ATPase assay, HTRF ADP detection, 30 min | activity change, % (no concentration beside the values), hits read low | 0.3% of 360,000 active | AID 651819; in the data active means activity change below about -30%
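TRiC (40 or 20 nM final, by batch activity) in 30 mM Tris pH 7.4, 100 mM KCl, 5 mM MgCl2, 1 mM DTT was treated with compound at 76 uM single dose, then 10 uM ATP, 30 min at 37 °C. ADP was read by HTRF Transcreener.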
gsp agonist: agonists of gsp mutant (McCune-Albright syndrome); gsp mutant cells, cAMP HTRF, 30 min; Potency, µM (titrated, usually from 76.9 µM), most hits filed as activators; 0.13% of 340,000 active; AID 624287; active means well fitted activation curve with a large enough effect; inconclusive means small, poorly fitted or top-dose-only effect, or another doubt; inactive means no such curve, though single readings can be large or run the other way; cell line not stated here;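 further: phosphodiesterase inhibitor Ro 20-1724 added with compounds to block cAMP breakdown; nearly all actives have a fitted effect of over 60% in size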
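Cells stably selected in G418 were plated at 2000/well, grown 16-24 hr, then given compounds in DMSO with the PDE inhibitor […] (300 uM solution added) for 30 min at 37C; cAMP was read by HTRF.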
Mm-Cpn inhibitor: M. maripaludis TRiC chaperonin inhibition. purified Mm-Cpn ATPase, ADP Transcreener TR-FRET. Potency, µM (highest dose often 76.9 µM), most hits filed as inhibitors. 0.031% of 330,000 active. AID 504842; further: nearly all actives have a fitted effect of over 80% in size
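Purified archaeal Mm-CPN (25nM final) preincubated 10 min at 37degC with compound, then 10uM ATP for 30 min at 37degC; ADP measured by HTRF Transcreener TR-FRET; buffer 30 mM TRIS pH 7.4, 100mM KCl, 5mM MgCl2, 1mM DTT.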
Of the large screens only hits and unclear results are named; the others gave an inactive call. Shown are actives, neighbours in structure and some others; about 1.2% of the full set was active somewhere. Unless noted, the call rests on the fitted dose curve; in most records, active means well fitted curve in the direction sought with a large enough effect; inconclusive means small, poorly fitted or top-dose-only effect, or another doubt; inactive means no such curve, though single readings can be large; an effect the other way counts as inactive or inconclusive.

Cc1ccc(-c2nc(S(=O)(=O)c3ccc(C)cc3)c(N3CCCCC3)o2)cc1	none (no result: RXFP1 antagonist, gsp antag, CCT chaperon mod, gsp agonist, Mm-Cpn inhibitor)
Cc1ccc(NC(=O)CSc2ccc(-c3cccs3)nn2)cc1Cl	RXFP1 agonist inconclusive (no result: gsp antag, CCT chaperon mod, gsp agonist, Mm-Cpn inhibitor)
CCNC1=C(Cl)C(=O)c2ccccc2C1=O	none
CC(=O)N1c2ccc(S(=O)(=O)Nc3ccc(Cl)cc3C)cc2CC1C (stereo not given)	none (no result: gsp antag, CCT chaperon mod, gsp agonist, Mm-Cpn inhibitor)
O=C1CSC(=S)N1N=Cc1cccc(OCc2ccccc2)c1	RXFP1 antagonist -95 (no result: RXFP1 agonist, gsp antag, Mm-Cpn inhibitor)
N#Cc1c(NC(=S)NC(=O)Cc2cccs2)sc2c1CCCCC2	gsp antag 31.6µM
O=C(COc1ccccc1)Nc1nc(-c2ccc(S(=O)(=O)N3CCOCC3)cc2)cs1	Mm-Cpn inhibitor inconclusive
Cc1ccc(-c2cnc(NCc3c(F)cccc3Cl)n2C)cc1	none (no result: RXFP1 antagonist, gsp antag, CCT chaperon mod, gsp agonist, Mm-Cpn inhibitor)
Cn1c(=O)n(C)c2cc(NS(=O)(=O)c3ccc(F)cc3)c(NCc3ccccc3)cc21	none (no result: gsp antag, CCT chaperon mod, gsp agonist, Mm-Cpn inhibitor)
COC(=O)CSc1nc2c(cnn2-c2ccc(F)cc2)c(=O)[nH]1	CCT chaperon mod -31.6
Cc1ccc2c(C)c(C(=O)NCCN3CCCC(O)C3)oc2c1C (stereo not given)	RXFP1 antagonist -111.8, CCT chaperon mod -37.9
O=C(Nc1ccccc1)C1CCN(S(=O)(=O)c2cccs2)CC1	none
O=C(NNC(=O)C12CC3CC(CC(C3)C1)C2)c1ccccc1O	none
Cc1ccc(CNS(=O)(=O)c2ccc3c(c2)NC(=O)CS3)cc1	CCT chaperon mod -73.6
N#Cc1nc(-c2ccccc2F)oc1NC1CCCCC1	RXFP1 antagonist -60
O=C(CC(=O)c1ccccc1O)c1cccc(F)c1	none
Cc1ccc(OCC(=O)NNc2c3ccccc3nc3ccccc23)cc1	RXFP1 antagonist -67.4, gsp antag 28.2µM
O=[N+]([O-])c1cc([N+](=O)[O-])c2oc(-c3ccccc3)c(Br)c2c1O	RXFP1 antagonist -113.0
Cn1c(CN2CCCC2)nc2cc(NC(=O)c3ccc(Cl)cc3)ccc21	none
Cc1c(C)c2ccc(OCC(=O)c3ccccc3)cc2oc1=O	gsp antag 35.5µM, gsp agonist inconclusive
COc1cc(Br)cc(C2C3=C(CCCC3=O)N(c3ccc(F)cc3)C3=C2C(=O)CCC3)c1O	gsp antag 32µM, gsp agonist inconclusive
COc1cc(/C=C(\C#N)c2nc3ccc(C)cc3[nH]2)c([N+](=O)[O-])cc1OC	none
O=c1cc(-c2ccccc2)[nH]n1-c1nc2ccccc2[nH]1	RXFP1 antagonist -75.6
Cc1c([N+](=O)[O-])cc(N2C(=O)C=CC2=O)cc1[N+](=O)[O-]	RXFP1 antagonist inconclusive (no result: RXFP1 agonist, Mm-Cpn inhibitor)
O=C(CSc1nnc2c(Cl)cc(Cl)cn12)NC1CCS(=O)(=O)C1 (stereo not given)	gsp agonist 10µM
CCN(c1cccc(C)c1)S(=O)(=O)c1nnc(NC(=O)c2ccccc2Cl)s1	none (no result: gsp antag, CCT chaperon mod, gsp agonist, Mm-Cpn inhibitor)
COc1cc(/C=C2\Oc3cc(O)ccc3C2=O)ccc1O	gsp agonist 28.2µM
CCOC(=O)C(O)c1ccccc1 (stereo not given)	none (no result: RXFP1 agonist, gsp antag, CCT chaperon mod, gsp agonist, Mm-Cpn inhibitor)
O=c1c2ccsc2ncn1Cc1cccc(C(F)(F)F)c1	gsp agonist 12.6µM
Cc1ccccc1N1CCN(S(=O)(=O)c2nnc(NC(=O)c3ccc(C(C)C)cc3)s2)CC1	none (no result: gsp antag, CCT chaperon mod, gsp agonist, Mm-Cpn inhibitor)
CC(=O)Nc1cccc(-c2csc(Nc3ccc(C)cn3)n2)c1	RXFP1 antagonist -60
CCCN1C(=O)S/C(=C\c2ccc(N3CCOCC3)o2)C1=O	none
Oc1ccc(N=Nc2nc(-c3ccccc3)c(-c3ccccc3)[nH]2)cc1	gsp antag 28µM
Cc1[nH]n(-c2ccc([N+](=O)[O-])cc2)c(=O)c1C=NCCc1ccc(S(N)(=O)=O)cc1	none
CC1C(=NO)C(C)C(c2ccccc2)NC1c1ccccc1 (stereo not given)	none
CN(C)CCCN(Cc1ccccc1)C(=S)Nc1ccc(OC(F)F)cc1	CCT chaperon mod -54
COc1ccc(NC(=O)C2CCCN(S(=O)(=O)c3c(C)[nH]c(=O)[nH]c3=O)C2)cc1OC (stereo not given)	none
Cc1cc(=O)[nH]c(=S)n1-c1ccccc1	CCT chaperon mod -34.1
O=C(CS)Nc1ccc2ccccc2c1	RXFP1 antagonist -101.9
CC(C)N(C(=O)Cn1c(-c2ccccc2Cl)nc2ccccc21)c1ccccc1	CCT chaperon mod -55
O=S(=O)(c1ccc2ccccc2c1)n1nc(-c2ccco2)nc1NCc1ccc(F)cc1	none (no result: gsp antag, CCT chaperon mod, gsp agonist, Mm-Cpn inhibitor)
CCc1cccc2c(-c3ccccc3)nc(SCC(=O)Nc3ccc(OC)cc3)nc12	none (no result: gsp antag, CCT chaperon mod, gsp agonist, Mm-Cpn inhibitor)
